Cl transport mod: modulates chloride dependent transport by human KCC2 | AID 1456 | Q9H2X9 | 2.2% of 190,000 active | KCC2 cells, thallium flux FluoZin-2 fluorescence | B-score of Tl+ flux slope (higher = more flux/activation; lower = inhibition) at 10 µM;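 active = thallium flux slope and its plate-corrected score both differing from the plate sample mean at a set confidence after two filtering rounds, in either direction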;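 note: slope of fluorescence scaled to starting intensity during 10 to 20 s after thallium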
Target sequence (Q9H2X9 whole entry, looked up): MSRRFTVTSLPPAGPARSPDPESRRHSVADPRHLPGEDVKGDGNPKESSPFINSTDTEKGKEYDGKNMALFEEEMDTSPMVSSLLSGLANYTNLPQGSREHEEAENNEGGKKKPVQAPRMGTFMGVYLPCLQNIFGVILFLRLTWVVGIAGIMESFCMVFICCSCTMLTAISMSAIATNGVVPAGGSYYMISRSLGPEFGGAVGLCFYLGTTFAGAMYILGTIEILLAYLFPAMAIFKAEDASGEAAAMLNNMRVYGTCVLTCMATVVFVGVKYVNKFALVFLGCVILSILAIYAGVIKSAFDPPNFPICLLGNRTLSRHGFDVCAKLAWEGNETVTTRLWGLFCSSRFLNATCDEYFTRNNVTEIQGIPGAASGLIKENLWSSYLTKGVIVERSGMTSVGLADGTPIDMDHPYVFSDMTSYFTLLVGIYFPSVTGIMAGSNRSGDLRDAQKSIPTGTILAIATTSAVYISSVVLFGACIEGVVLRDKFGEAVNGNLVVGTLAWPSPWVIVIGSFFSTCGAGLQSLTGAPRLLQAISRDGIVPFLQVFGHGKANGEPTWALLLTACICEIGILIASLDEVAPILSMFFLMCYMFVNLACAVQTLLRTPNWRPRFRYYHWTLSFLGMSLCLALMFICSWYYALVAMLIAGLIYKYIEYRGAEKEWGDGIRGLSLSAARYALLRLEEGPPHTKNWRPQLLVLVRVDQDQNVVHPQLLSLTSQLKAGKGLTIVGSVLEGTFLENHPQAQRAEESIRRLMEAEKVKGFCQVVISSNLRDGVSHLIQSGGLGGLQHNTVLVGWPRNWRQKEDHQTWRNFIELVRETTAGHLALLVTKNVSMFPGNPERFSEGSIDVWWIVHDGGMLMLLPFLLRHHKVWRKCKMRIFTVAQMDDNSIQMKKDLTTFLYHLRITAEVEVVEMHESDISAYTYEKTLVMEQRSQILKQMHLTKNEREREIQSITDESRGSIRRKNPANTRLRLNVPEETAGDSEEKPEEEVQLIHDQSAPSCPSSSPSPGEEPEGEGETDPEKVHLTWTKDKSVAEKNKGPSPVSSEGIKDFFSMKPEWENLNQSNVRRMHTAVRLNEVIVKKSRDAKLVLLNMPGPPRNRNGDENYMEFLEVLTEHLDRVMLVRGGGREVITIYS
S1P3 antagonist: blocks the human S1P3 receptor | CHO S1P3 NFAT-BLA reporter, FRET fluorescence, antagonist mode | 0.27% of 170,000 active | AID 485 | inhibition, % at 4.98 µM;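 active = inhibition above the plate cutoff, the mean inhibition of test wells on that plate plus 3 SD, cut at about 28% in these data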;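 note: cells challenged with S1P at its EC80 of 0.8 µM; blue over green emission ratio from cleaved BLA substrate after 4 h stimulation; 0% = S1P-stimulated wells and 100% = unstimulated DMSO-only wells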
ROMK mod: modulators of human ROMK potassium channel | P48048 | Tet-inducible ROMK, thallium flux fluorescence; actives lie on both sides | B-score at 10 µM | 2% of 130,000 active | AID 1918;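 active = signal ratio slope over the read window, or its plate-corrected B-score, at least 3 SD from the plate mean, either direction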;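 note: B-score of the F/F0 ratio slope over 7 to 12 s after thallium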
S1P4 antagonist: blocks the human S1P4 receptor. S1P4-expressing cells, antagonist mode, reporter read-out. 0.26% of 220,000 active. inhibition, % at 4.98 µM. O95977; in the data active = inhibition above about 29%;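 note: 0% = wells stimulated with agonist and 100% = vehicle wells without agonist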
RAM network inh: inhibitors of the yeast RAM network; S. cerevisiae dse1pr::URA3 reporter, 5-FOA growth OD615, 2 d; analog-sensitive cbk1-as2 kinase mutant strain; inhibition, % at 50 µM; AID 868; 1.8% of 190,000 active;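 active = inhibition above a set limit, 3 SD over mean compound inhibition, cut at about 8.4% in these data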;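 note: 0% = DMSO-only wells with no growth and 100% = 10 µM 1-NA-PP1 full growth; inhibition rescues growth on 5-FOA so higher OD means more RAM inhibition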
S1P4 ag: activates the human S1P4 receptor; O95977; S1P4-expressing cell line, agonist reporter assay; activation, % at 4.98 µM; 0.35% of 220,000 active; AID 1509; in the data active = activation above about 11%;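 note: 0% = DMSO vehicle and 100% = reference agonist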
KCC2 sec1: confirmation of human KCC2 transport modulators; normalised thallium flux (F/F0 slope) at 10 µM; shares compounds with Cl transport mod; HEK293-KCC2, thallium flux, FluoZin2 fluorescence; hits give high values; 15% of 3,700 active;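 active = thallium flux slope above the same plate's solvent-only control mean plus 3 SD; inconclusive = the two replicate wells disagree; inactive = no significant difference from solvent-only control wells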
KCC2 bumet counter: bumetanide-insensitive thallium flux in KCC2 cells with ouabain, counter-screen | HEK293-KCC2 + bumetanide/ouabain, thallium flux FluoZin2; hits give high values | AID 1714 | 49% of 3,700 active | normalized thallium flux at 10 µM | shares compounds with Cl transport mod;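 active = thallium entry rate above the same plate's blocked-transporter control wells by more than 3 SD; inconclusive = the two repeat wells disagree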;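 note: raw slope of fluorescence over initial fluorescence between 10 and 20 s after thallium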
KCC2 secondary2: KCC2 (human) modulation, second secondary assay; 23% of 3,700 active; HEK293-KCC2, thallium flux FluoZin2 fluorescence; actives lie on both sides; F/F0 rise rate, 10–20 s post-thallium; shares compounds with Cl transport mod; normalized thallium flux at 10 µM;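 active = thallium flux slope more than 3 SD above or below the plate's solvent-only control mean, mostly below; inconclusive = the two repeat wells disagreed; inactive = no significant shift from solvent-only controls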;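 note: raw slope with 0.1% DMSO as baseline and bumetanide as block control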
HEK293 Tl flux: acts in parental HEK cells, KCC2 counter-screen; shares compounds with Cl transport mod; HEK293 parental cells, thallium flux FluoZin2, ouabain; baseline-ratio fluorescence slope, 10–20 s after thallium; 46% of 3,700 active; thallium flux rate (normalised fluorescence) at 10 µM;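 active = thallium flux rate significantly above the same plate's solvent-only control wells, beyond their mean plus 3 SD; inconclusive = the two replicate wells gave conflicting results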
KCC2 ouabain: KCC2 (human) modulation, ouabain retest; HEK293-KCC2, thallium flux FluoZin2 fluorescence; bidirectional: low = inhibitor, high = activator; shares compounds with Cl transport mod; raw Tl+ flux slope (below DMSO = inhibition, above = activation) at 10 µM; 48% of 3,700 active;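 active = thallium flux slope beyond 3 SD from same-plate DMSO control mean in most replicates, usually higher, sometimes lower; inconclusive = repeat tests gave conflicting results; inactive = no significant difference from controls in most replicates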;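 note: slope of initial-normalized fluorescence between seconds 10 and 20 after thallium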
HEK counter2: acts in parental HEK cells, second KCC2 counter-screen | 33% of 3,700 active | shares compounds with Cl transport mod | HEK293 parental, thallium flux FluoZin-2 fluorescence slope | thallium flux slope at 10 µM | AID 1718;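 active = thallium flux slope above the same plate's solvent-control mean plus 3 SD in both duplicate wells; inconclusive = duplicate wells that disagreed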;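 note: run without ouabain in cells lacking the KCC2 cotransporter; slope of fluorescence scaled to its starting value between 10 and 20 s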
Active calls of the source: *; ? = inconclusive; / = no result shown. Rows were chosen to be rich in hits. Some 5.1% of all compounds tested hit in one or more screens of this group.

SMILES	Cl transport mod	S1P3 antagonist	ROMK mod	S1P4 antagonist	RAM network inh	S1P4 ag	KCC2 sec1	KCC2 bumet counter	KCC2 secondary2	HEK293 Tl flux	KCC2 ouabain	HEK counter2
Cn1nc([N+](=O)[O-])nc1Sc1cccc2cccnc12	7.57*	-9.3	1.03	-6.7	-0.1	1.3	0.00992	0.0233*	0.0298	0.0129*	0.0233	0.0102
COc1ccc(C(=O)NNC(=O)Cc2ccc(Cl)cc2)cc1	-0.382	-6.5	0.153	-3.1	1.4	6.9	/	/	/	/	/	/
CCc1ccc(NC(=S)Nc2ccc3[nH]c(=O)[nH]c3c2)cc1	0.792	-17.1	/	-13.2	/	2.3	/	/	/	/	/	/
CSc1ccc(NC(=O)Nc2cc(C)ccn2)cc1	-0.343	9.0	/	-12.9	/	2.2	/	/	/	/	/	/
CC(C)N(Cc1nc(-c2ccccc2)no1)C(=O)CN(C)S(=O)(=O)c1ccc(Br)cc1	0.0723	/	/	1.2	0.5	-1.1	0.00797	0.0056	0.0334	0.00757	0.02	0.0108
c1ccc(Cn2c(SCc3nc4ccccc4s3)nnc2-c2ccco2)cc1	-3.36*	10.7	/	1.0	6.2	1.5	0.00629	?	0.0274*	0.00527*	?	0.00764*
Brc1ccc(-c2csc(Nc3nc(-c4ccc(Br)cc4)cs3)n2)cc1	18.6*	7.7	/	0.0	/	0.8	0.0104	0.0248*	0.0347	0.0143*	0.0268	0.0118*
Cc1nc(SCC(=O)NC(C)(C#N)C2CC2)c2c(-c3cccs3)csc2n1 (stereo unspecified)	5.09*	6.1	-1.28	-6.8	5.0	-0.3	0.0111	0.0265*	0.0296	0.0127*	0.0335*	0.0115*
CC(C)OC(=O)C1CC(C)(O)C(=O)C(C(=O)OC(C)C)C1c1ccc([N+](=O)[O-])cc1 (stereo unspecified)	-0.122	7.5	0.503	-2.2	2.0	-1.4	/	/	/	/	/	/
C=CCNc1oc(COc2ccc(C)cc2)nc1C#N	/	-15.8	/	5.7	1.2	-1.7	0.008	0.00531	0.0321	0.00744	?	0.0107
Cc1cc([N+](=O)[O-])nn1CCCC(=O)Nc1ccc(Cl)cc1Cl	-0.635	-7.2	-0.0173	1.0	2.7	0.0	/	/	/	/	/	/
COc1ccc(-c2nc(Cn3c(SCc4ccc(F)cc4)nc4ccncc43)c(C)o2)cc1OC	-3.52*	/	/	-4.3	-0.6	-2.9	0.00827	0.00571	0.0307	?	?	0.0112
CS(=O)(=O)N1CCc2cc(-c3csc(NC(=O)Cc4ccccc4)n3)ccc21	-1.07	/	/	2.9	1.1	1.6	/	/	/	/	/	/
O=C(Nc1cc(S(=O)(=O)N2CCCCC2)ccc1Cl)c1ccccc1NS(=O)(=O)c1ccc(F)cc1	-4.77*	11.0	0.91	-7.9	6.4	0.1	0.00834	0.0065	?	0.00561	?	0.00907
CN(C)S(=O)(=O)c1cccc(NC(=O)CSc2ncnc3ccccc23)c1	-4.21	6.6	/	-17.9	/	0.5	/	/	/	/	/	/
O=C(Nc1ccccc1)/C(=C\c1ccncc1)NC(=O)c1ccccc1	5.44*	/	0.866	-0.1	1.4	-0.8	0.0152	0.00509	0.0274	?	0.0169	0.0112
COc1cccc(CN2CCNC(=O)C2CC(=O)NCc2cc(C(C)C)no2)c1 (stereo unspecified)	-0.0242	-37.3	0.0528	-15.6	0.5	-1.4	/	/	/	/	/	/
COc1ccc(NC(=O)CCCCCN2C(=O)CCC2=O)cc1Cl	/	/	1.99	-13.4	2.9	4.0	0.00914	?	0.0344	0.00847	0.0226	0.011
CCNc1nc(NCC)nc(Oc2ccc(N)cc2)n1	/	/	/	-4.3	2.3	2.0	0.00672	0.00463	0.0312	0.00742	0.0178	0.00956
COC(=O)c1cc(OC)c(OC)cc1NC(=O)CSc1ccccc1	/	/	/	-20.9	2.5	2.1	/	/	/	/	/	/
O=C(NCCc1csc(-c2ccccc2)n1)c1cccs1	/	8.3	/	-24.2	0.5	-3.7	0.00615	0.0041	0.0227*	0.00645	0.014*	0.00941
COc1ccc(-n2cc(-c3ccc(Cl)cc3)[nH]c2=S)cc1	5.66*	-4.4	/	9.2	/	0.7	0.0246*	0.0132*	0.0302	0.00925*	0.0192	0.0115
O=C(COc1cccc(Br)c1)N/N=C/C(=O)c1ccccc1	5.88*	-7.6	-0.291	-2.3	0.4	1.4	0.00549	0.0143*	0.0316	0.012*	?	0.0146*
COC(=O)c1sccc1NC(=O)CSc1ccccc1NS(=O)(=O)c1ccc(Br)cc1	3.53*	/	/	-8.1	3.7	0.3	0.00826	0.0128*	0.0367	0.0157*	0.0237	0.0126*
O=C(COC(=O)c1ccccc1Br)Nc1cc(S(=O)(=O)N2CCOCC2)ccc1N1CCCC1	-0.707	-17.4	-1.9	-9.1	4.6	-0.2	/	/	/	/	/	/
SMILES	Cl transport mod	S1P3 antagonist	ROMK mod	S1P4 antagonist	RAM network inh	S1P4 ag	KCC2 sec1	KCC2 bumet counter	KCC2 secondary2	HEK293 Tl flux	KCC2 ouabain	HEK counter2
Cc1cc(C(=O)NNC(=O)c2ccc(C(F)(F)F)cc2)no1	4.86	11.8	1.15	0.4	/	0.9	/	/	/	/	/	/
O=C(Nc1ccc(-c2nc3ccccc3[nH]2)cc1)c1ccccc1NS(=O)(=O)c1ccc(F)cc1	-4.64*	7.0	0.215	-4.2	6.3	1.9	0.00766	0.00419	0.0295	0.00729	0.0154*	0.0105
CC(/C=C/c1ccc2c(c1)OCO2)=N/NC(=O)c1ccncc1	1.04	7.9	0.32	15.2	/	-3.8	/	/	/	/	/	/
CCOc1ccc(C2CC(=O)N(Nc3ccc([N+](=O)[O-])cc3[N+](=O)[O-])C2=O)cc1 (stereo unspecified)	0.822	-7.5	/	14.4	/	-0.8	/	/	/	/	/	/
N=C1C(c2nc3ccccc3s2)=C(O)CN1NC(=O)c1ccccc1[N+](=O)[O-]	-0.469	-6.6	-0.387	-12.7	7.9	0.6	/	/	/	/	/	/
COc1ccccc1NS(=O)(=O)c1cccc2cccnc12	2.68*	14.0	/	-15.1	0.2	1.8	0.00925	0.014*	0.0348	?	0.0229	?
CCCCn1c(NC(=O)c2ccccc2)nc2ccccc21	13.4*	23.7	-0.494	2.0	2.4	3.2	0.00986	0.0303*	0.0324	?	0.0299*	?
NC(CCCCCP(=O)(c1ccccc1)c1ccccc1)C(=O)O (stereo unspecified)	0.805	-8.8	-0.317	-11.8	/	2.0	/	/	/	/	/	/

Compound activity as filed in PubChem BioAssay.
